PLK1 PBD block: blocks phosphopeptide binding to human PLK1 polo-box domain; P53350; Plk1 PBD binding of FITC phosphopeptide, fluorescence polarization; Potency, µM, for inactives: max response, negative = inhibition, most hits filed as inhibitors; 360,000 compounds, 2.8% hits; AID 720504; note: potency is the fitted concentration of half-maximal effect; series mostly up to about 57 µM; % is set by controls: 0 for no effect and ±100 for the full control effect; nearly all actives have a fitted effect of over 65% in size
HP1b binding inh: blocks HP1-beta chromodomain binding to methylated histone tails. AID 540317. Potency, µM (series often up to 114 µM), inactives show top-dose activity change, negative = inhibition, hits mostly inhibitors. AlphaScreen HP1-beta / biotin-H3K9me3 peptide binding. 390,000 compounds, 0.56% hits. P83916; note: potency is the fitted concentration of half-maximal effect; nearly all actives have a fitted effect of over 70% in size
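HP1-beta protein (50 nM final) preincubated 30 min at room temperature with biotinylated H3(1-18)K9me3 peptide (50 nM) in PBS pH 7.4, 0.01% Tween-20, then compound added for 30 min. AlphaScreen streptavidin donor/nickel chelate acceptor beads (10 ug/mL final), 30 min dark, luminescence read.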
BAZ2B inh: blocks human BAZ2B; AlphaScreen BAZ2B-H3K14Ac peptide displacement; Potency, µM (titrated, usually from 114 µM), without a hit: top-dose activity change, negative = inhibition, hits mostly inhibitors; AID 504333; 360,000 compounds, 4.4% hits; note: potency is the fitted concentration of half-maximal effect; % is set by controls: 0 for no effect and ±100 for the full control effect; nearly all actives have a fitted effect of over 60% in size
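AlphaScreen displacement: compounds (up to 110uM) incubated 30 min at room temperature with a preformed 50 nM BAZ2B/50 nM biotinylated H3K14Ac peptide complex in PBS pH 7.4 with Tween-20. Donor and acceptor beads at 10 ug/mL final added, 20 min light-protected before reading.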
PI5P4Ka inh: inhibitors of human PI5P4K alpha; P48426; PI5P4Kalpha enzyme, ADP-Glo luminescence, 60 min; hits give low values; max response, %; 330,000 compounds, 1.2% hits; AID 652105; active = max response of -50% or lower; inconclusive = between -30% and -50%; inactive = -30% or higher; note: value at the top dose of about 77 µM; % is set by controls: 0 for no effect and ±100 for the full control effect
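Controls without substrate or without enzyme flank wells where PI5P4Kalpha converts substrate using 5 microM ATP (final). Incubation lasts 60 minutes at room temperature; ADP formed is read by ADP-Glo luminescence.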
KAT2A inh: GCN5L2 (KAT2A) acetyltransferase inhibition. Q92830. GCN5L2 HAT assay, ThioGlo1 CoA-SH fluorescence. Potency, µM (series often up to 58.9 µM), without a hit: at the top dose activity change, negative = inhibition, hits mostly inhibitors. 390,000 compounds, 0.21% hits. AID 504327; note: potency is the fitted concentration of half-maximal effect; % is set by controls: 0 for no effect and ±100 for the full control effect
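Titration-based screen in which CoA formation is detected via maleimide probe ThioGlo1 (50uM) turning fluorescent on thiol reaction; substrates H3(1-25) 75uM and acetyl-CoA 70uM, GCN5L2 20nM, 20 min incubation at room temperature.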
JMJD2A Tudor: blocks the human JMJD2A Tudor domain. O75164. AlphaScreen JMJD2A-Tudor / H3K4me3 peptide binding. Potency, µM (highest dose often 114 µM), inactives show at the top dose activity change, negative = inhibition, actives largely listed as inhibitors. 390,000 compounds, 4.4% hits; note: potency is the fitted concentration of half-maximal effect; % is set by controls: 0 for no effect and ±100 for the full control effect; nearly all actives have a fitted effect of over 50% in size
Target sequence (O75164 whole entry, looked up, the tested form may be a part): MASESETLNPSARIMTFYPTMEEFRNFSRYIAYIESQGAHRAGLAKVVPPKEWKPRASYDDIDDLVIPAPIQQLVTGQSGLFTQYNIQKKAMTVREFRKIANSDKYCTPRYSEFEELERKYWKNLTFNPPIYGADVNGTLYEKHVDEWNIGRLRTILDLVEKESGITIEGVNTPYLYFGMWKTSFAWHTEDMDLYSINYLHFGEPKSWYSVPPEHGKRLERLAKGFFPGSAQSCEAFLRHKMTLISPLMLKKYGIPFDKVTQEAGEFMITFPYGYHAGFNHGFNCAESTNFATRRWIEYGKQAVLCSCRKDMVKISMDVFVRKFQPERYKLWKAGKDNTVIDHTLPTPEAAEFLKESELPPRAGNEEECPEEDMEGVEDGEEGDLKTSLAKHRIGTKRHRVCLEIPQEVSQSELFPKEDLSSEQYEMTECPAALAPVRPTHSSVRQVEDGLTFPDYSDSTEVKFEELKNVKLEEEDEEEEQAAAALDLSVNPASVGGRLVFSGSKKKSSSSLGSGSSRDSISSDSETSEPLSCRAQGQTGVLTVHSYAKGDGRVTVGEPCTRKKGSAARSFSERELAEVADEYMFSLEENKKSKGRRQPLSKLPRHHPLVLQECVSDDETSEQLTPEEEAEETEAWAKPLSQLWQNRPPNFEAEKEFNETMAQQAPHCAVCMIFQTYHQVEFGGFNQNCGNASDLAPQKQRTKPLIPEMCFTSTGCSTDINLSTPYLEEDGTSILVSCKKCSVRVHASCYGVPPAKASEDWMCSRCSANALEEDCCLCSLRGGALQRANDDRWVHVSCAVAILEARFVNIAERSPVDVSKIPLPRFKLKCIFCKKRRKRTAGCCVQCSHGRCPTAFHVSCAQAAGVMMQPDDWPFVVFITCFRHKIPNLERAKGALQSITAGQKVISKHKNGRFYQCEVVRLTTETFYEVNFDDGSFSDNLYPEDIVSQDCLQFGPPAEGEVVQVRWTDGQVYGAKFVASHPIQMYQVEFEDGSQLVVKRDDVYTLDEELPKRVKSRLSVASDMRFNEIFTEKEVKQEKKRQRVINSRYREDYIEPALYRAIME
* = called active by the depositor; ? = inconclusive; . = no result shown; [ ] = another dose, or the depositor's remark. Shown are actives, neighbours in structure and some others; about 7% of the full set was active somewhere. Unless noted, calls come from the whole dose curve; as a rule, active = well fitted curve in the direction sought with a large enough effect; inconclusive = small, poorly fitted or top-dose-only effect, or another doubt; inactive = no such curve, though single readings can be large; an effect the other way counts as inactive or inconclusive.

SMILES	PLK1 PBD block	HP1b binding inh	BAZ2B inh	PI5P4Ka inh	KAT2A inh	JMJD2A Tudor
CCC(CC)C(=O)NCc1ccc2c(c1)cc(C)n2C	-17%	42%	-26%	.	-10%	-19%
CCCc1cc(C(N)=O)c(NC(=O)c2cc(C)on2)s1	?	-3%	-2%	.	-2%	-20%
N#Cc1c(-c2ccc(Cl)cc2)cc(-c2ccccc2)nc1SCC(=O)O	?	46%	56µM*	-8	-1%	-26%
Cc1ccc(-c2ccc(CN3C(C)C(=O)N(Cc4cn(Cc5ccco5)nn4)CCS3(=O)=O)cc2)cc1 (configuration not stated)	-9%	.	.	-1	.	.
CC1(C)Cc2c(sc3ncnc(NN)c23)CO1	5%	20%	79µM*	-2	2%	50µM*
CCOc1ccc(CNC(=O)C(C)n2ncn3cccc3c2=O)cc1 (configuration not stated)	.	43%	-1%	.	-3%	3%
CCC(=O)c1cn([C@H](CCC(OC)OC)CC(=O)OC(C)(C)C)cc1CC	-6%	?	-5%	3	-9%	-16%
C[C@H](/C=C/[C@@]1(O)[C@H](C)C[C@H](O)CC1(C)C)O[C@@H]1O[C@H](CO)[C@@H](O)[C@H](O)[C@H]1O	-1%	33%	-34%	-9	-1%	-10%
NC(=S)N/N=C/c1ccc(-n2nncc2-c2ccc(Cl)cc2)cc1	?	-9%	?	?	-4%	?
Cc1ccc2nc(-c3ccc(NC(=O)C(F)(F)F)cc3)sc2c1	.	33%	4%	.	-4%	-2%
C(=C\c1ccccc1)/CN1CCN(C(c2cc3ccccc3o2)c2nnnn2C2CCCCC2)CC1 (configuration not stated)	5%	.	.	0	.	.
Cc1ccc(Nc2nc(C#N)nc(NC3CCCC3)n2)cc1	.	.	.	.	.	-16%
COCc1ccc(C(=O)NCC2(N3CCCCC3)CCCCC2)cc1	30µM*	5%	79µM*	-16	-3%	13µM*
O=[N+]([O-])c1ccc(Oc2ccc(S(=O)(=O)Nc3ccccc3)cc2)cc1	-2%	13%	-30%	1	-11%	-26%
O=C(NNS(=O)(=O)c1ccc(C(=O)NC2CCCC2)cc1)c1ccncc1	?	20%	-30%	-12	-9%	1.3µM*
COc1ccccc1OCCCCN1CCN(C(c2ccccc2)c2ccccc2)CC1	-9%	?	?	4	-7%	?
COc1cc(NC(=O)COC(=O)CNC(=O)c2ccc(C)s2)cc(OC)c1	24µM*	?	-4%	-9	-12%	-8%[11.4 µM]
COc1cccc(CN2CC(C(=O)NCCCc3ccncc3)CCC2=O)c1 (configuration not stated)	5%	22%	-2%	-4	-3%	8%
CN(C(=S)NCCN1CCOCC1)C(c1ccccc1)c1ccccc1	?	?	50µM*	0	0%	10µM*
O=C(COC(=O)c1nc(Cl)ccc1Cl)NCc1cccs1	-11%	35%	-5%	-19	5%	-7%
CCOC(=O)C1(Cc2ccccc2)CCCN(C(=O)c2cnn(CC)c2)C1 (configuration not stated)	24µM*	19%	-20%	3	1%	-34%
CCc1cccc(C)c1NC(=O)Cn1c(=O)n(-c2cccc(C)c2)c(=O)c2c1c1cc(C)ccc1n2C	.	26%	-3%	.	-2%	-14%
CCN(CC(=O)Nc1cccc(S(=O)(=O)N(C)c2ccccc2)c1)Cc1ccccc1	-8%	29%	32%	5	-3%	-12%
CCOc1ccccc1CN1CCN(Cc2cccc3nonc23)CC1CCO (configuration not stated)	-9%	5%	-21%	-1	2%	-16%
CCOC(=O)c1ccc(N=c2scc(C)n2CC)cc1	0%	?	40µM*	8	-10%	40µM*
SMILES	PLK1 PBD block	HP1b binding inh	BAZ2B inh	PI5P4Ka inh	KAT2A inh	JMJD2A Tudor
O=C(/C=C/[C@H]1O[C@@H](n2cnc3c(NC(=O)c4ccccc4)ncnc32)[C@H](O)[C@@H]1O)NCC(c1ccccc1)c1ccccc1	4%	.	.	1	.	.
Cc1nn(-c2ccc(N3CCCCC3)nn2)c(C)c1CCC(=O)NCc1ccccc1	.	35%	-28%	.	-4%	-18%
CC1CCN(S(=O)(=O)c2ccc3c(c2)N(CC(=O)NCc2cccnc2)C(=O)CS3)CC1	27µM*	5%	2%	-20	3%	?
Cc1occc1C(=O)NCc1cccc(CNC(=O)c2ccoc2C)c1	?	?	50µM*	-53*	-10%	56µM*
COc1ccc(-n2ncc3c2CC(C)(C)CC3NC(=O)c2cnc(C)cn2)cc1 (configuration not stated)	-22%	47%	-8%	-5	0%	-3%
O=C1C2CC=C(Cl)CC2C(=O)N1c1ncn[nH]1 (configuration not stated)	-16%	39%	56µM*	-3	-5%	89µM*
Nc1nc(COC(=O)C2CC(=O)N(Cc3ccccc3Cl)C2)nc(Nc2ccccc2)n1 (configuration not stated)	-16%	21%	-5%	4	-13%	-23%
COc1ccc(-c2ccc(C3C(C#N)=C(N)Oc4n[nH]c(C)c43)o2)cc1 (configuration not stated)	-4%	-27%	50µM*	.	-9%	?
CC(=O)N1c2ccc(S(=O)(=O)N3CCC(C(=O)N4CCCC(C)C4)CC3)cc2CC1C (configuration not stated)	1%	48%	-1%	-6	-1%	3%
COC/C=C/C1=CC2=CC(=O)C(C)(OC(=O)c3cnc4ccccc4n3)C(=O)C2=CN1C1CCCCC1 (configuration not stated)	.	.	?	.	-29%	.
O=[N+]([O-])c1ccc(Sc2cccc3cccnc23)cc1	-7%	-6%	-36%	.	-6%	?
Cn1c2ccccc2c2nnc(SCCOc3ccccc3)nc21	.	78%	.	.	.	-4%
CCCCOc1nc2ccccc2nc1C(C#N)C(=O)NC1CCCCC1 (configuration not stated)	27µM*	16%	12%	7	-4%	-1%[11.4 µM]
COc1ccc(CCNCC(O)COc2ccc(Cl)cc2)cc1OC (configuration not stated)	-7%	21%	-17%	7	-6%	-24%
COc1ccc(N2CCN(Cc3nc(Cc4cccc(F)c4)no3)C(C)C2)cc1 (configuration not stated)	-9%	?	25µM*	1	-6%	50µM*
CC/C(=C\c1ccc(N(C)C)cc1)c1ccncc1	-12%	?	.	0	.	22µM*
CCN1CCc2c(sc(NC(=S)NC(=O)c3ccccc3)c2C#N)C1	11µM*	?	?	-62*	?	50µM*
CCN(CC)S(=O)(=O)c1cccc(NC(=O)CN(C)Cc2cccc(OC)c2)c1	-7%	22µM*	50µM*	8	0%	1.6µM*
CCOC(=O)c1c(NC(=O)/C=C/c2ccc(C)o2)sc(C)c1C	27µM*	?	-2%	.	-4%	-12%

Source: PubChem BioAssay (National Center for Advancing Translational Sciences (NCATS))
